From PubChem
Yp Topo-I inh: Yersinia pestis topoisomerase I inhibitors, primary screen, biochemical, cleavage product accumulation, plate reader, single point | AID 504884, 2011 | DNA topoisomerase I (Yersinia pestis CO92) | Y. pestis Topo-I cleavage product accumulation | hit rate 0.064% among 360,000 | activity, % at 10 µM; in the data active = activity above about 50%, passing the limit was not always enough
PfHsp40 yeast: rescue of yeast from PfHsp40 toxicity, primary screen, S. cerevisiae, ATP luminescence. S. cerevisiae expressing PfHsp40, growth rescue. growth rescue, % at 12.5 µM. hit rate 0.68% among 340,000. AID 504582, 2011; in the data active = growth rescue above about 28%, passing the limit was not always enough;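 note: yeast W303a lacking pdr1 and pdr3 grown in galactose medium; growth measured after three days at 30 °C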
CCHF vOTU inh-1: CCHFV vOTU protease inhibitors, primary screen, biochemical, Pep-AMC substrate, fluorescence. AID 651958, 2012. inhibition, % at 11.5 µM. hit rate 0.55% among 370,000
BJeLR viability: MLPCN primary cell-based screen for lethality selective to Ras in HRASV12 cells | BJeLR (HRASV12) viability, CellTiter-Glo ATP luminescence, 48 h | inhibition, % (test concentration not listed) | hit rate 0.17% among 300,000; in the data active = inhibition above about 50%
PrPC surface inh: inhibitors of human cell surface prion protein PrPC, primary screen, cell-based, TR-FRET. inhibition, % at 13.8 µM. TR-FRET read-out. hit rate 0.43% among 370,000. AID 720596, 2013; in the data active = inhibition above about 24%
PrP 5UTR inh: inhibition of PrP 5' UTR reporter expression; cell-based PrP 5' UTR mRNA reporter, plate reader; inhibition, % (no concentration beside the values); hit rate 0.35% among 340,000; AID 488862, 2010; in the data active = inhibition above about 52%
CCHF vOTU inh-2: CCHFV vOTU protease inhibitors, confirmation, biochemical, Pep-AMC substrate, fluorescence; inhibition, % at 11.5 µM; hit rate 17% among 1,900; Recombinant CCHFV vOTU; shares compounds with CCHF vOTU inh-1
Large screens that a line does not name were inactive (follow-up assays come after a bar, where shown). In the library only some 2% were active in any assay of this set; here they are far more common. Cut-off read from the data, not from the text of the source, unless noted: active = inhibition above about 30%; inactive = the rest.

CC1=C(C(=O)Nc2ccccc2)C(c2coc3ccccc3c2=O)C2=C(CCCC2=O)N1 (stereo not given)	none
COc1ccccc1CC(=O)Nc1ccc(S(=O)(=O)N2CCN(C)CC2)cc1	CCHF vOTU inh-1 39.7 | CCHF vOTU inh-2 inactive
Cc1ccc(NP(=O)(c2ccc(N(C)C)cc2NC(=O)c2cccs2)N2CCOCC2)cc1Cl (stereo not given)	CCHF vOTU inh-1 29.6 | CCHF vOTU inh-2 inactive
C=C(C)COc1ccc(-c2nc(N)ncc2-c2ccc(OC)cc2)c(O)c1	CCHF vOTU inh-1 29.8 (no result: Yp Topo-I inh, PfHsp40 yeast, BJeLR viability) | CCHF vOTU inh-2 inactive
COc1cccc(/C=C2\CC3(OC(=O)c4ccc(F)cc4)CCCN2C3)c1 (stereo not given)	none (no result: Yp Topo-I inh, PfHsp40 yeast, BJeLR viability, PrP 5UTR inh)
O=C(CNc1cccc2ccccc12)N/N=C/C(Br)=C/c1ccccc1	CCHF vOTU inh-1 82 | CCHF vOTU inh-2 inactive
CCn1c(SCc2ccc(C(C)(C)C)cc2)nnc1-c1ccc(C(C)(C)C)cc1	none (no result: Yp Topo-I inh, PfHsp40 yeast, BJeLR viability, PrP 5UTR inh)
COC(=O)[C@]12C[C@H](CC(=O)N3CCN(C(=O)c4ccco4)CC3)C(=O)N(CCC3=CCCCC3)C1=C[C@H](C(C)(C)C)O[C@@H]2C	none (no result: Yp Topo-I inh, PfHsp40 yeast, BJeLR viability, PrP 5UTR inh)
Oc1c(Cl)cc(Cl)cc1CN1CCN(Cc2ccccc2)CC1	none
C#CCOCCOCCOCCNc1nc(N2CCOCC2)nc(N2CCN(C(=O)[C@H](CCC(=O)O)n3cc(C(N)CC(C)C)nn3)CC2)n1 (stereo not given in full)	none (no result: Yp Topo-I inh, PfHsp40 yeast, CCHF vOTU inh-1, BJeLR viability, PrP 5UTR inh)
COc1ccccc1N(CCC#N)C(=O)CSc1nnc2ccccn12	none (no result: BJeLR viability)
C[n+]1c(-c2ccccc2)cc2c(=Cc3ccccc3)c3ccccc3n21	PfHsp40 yeast 169.7, CCHF vOTU inh-1 82.8 (no result: BJeLR viability) | CCHF vOTU inh-2 78.1
CN(C)c1ccc(C=c2c3cc(O)ccc3n3c2cc(-c2ccccc2)[n+]3C)cc1	PfHsp40 yeast 294.6, CCHF vOTU inh-1 46.5 (no result: BJeLR viability) | CCHF vOTU inh-2 41.0
COc1ccc2nc(-c3ccco3)c(-c3ccco3)nc2c1	CCHF vOTU inh-1 62.6 | CCHF vOTU inh-2 inactive
COc1cccc(C2=Nc3cccc4cccc(c34)N2)c1	CCHF vOTU inh-1 29.9 | CCHF vOTU inh-2 inactive
CNC1=C(N(C(C)=O)c2ccc(Br)cc2)C(=O)c2ccccc2C1=O	PfHsp40 yeast 76.8, CCHF vOTU inh-1 93.5, BJeLR viability 51.0 | CCHF vOTU inh-2 72.5
CC1(Cc2ccc(C(F)(F)F)o2)C(=O)Nc2cc(-c3ccc(F)cc3F)ccc21 (stereo not given)	CCHF vOTU inh-1 39.1 (no result: PfHsp40 yeast, BJeLR viability, PrP 5UTR inh) | CCHF vOTU inh-2 inactive
C(=N\N1CCOCC1)/c1cccs1	none
COc1ccc(N2CCCN(CC(=O)Nc3ccccc3C)CC2)cc1	none (no result: Yp Topo-I inh, PfHsp40 yeast, BJeLR viability, PrP 5UTR inh)
COC(=O)C1=C(c2ccc(OC(F)(F)F)cc2)C[C@@H]2CC[C@H]1N2C(=O)NCCOc1ccccc1Cl	none (no result: BJeLR viability)
CC(C)(C)OC[C@H](NC(=O)c1[nH]cnc1C(=O)Nc1ccccc1F)C(=O)OC(C)(C)C	CCHF vOTU inh-1 35.4 (no result: PfHsp40 yeast, BJeLR viability, PrP 5UTR inh) | CCHF vOTU inh-2 inactive
COc1cccc(C(=O)N[C@H](C(=O)N2CCC[C@H]2C(=O)NC2CCCC2)c2ccccc2)c1	none (no result: Yp Topo-I inh, PfHsp40 yeast, BJeLR viability, PrP 5UTR inh)
CCC(=O)N(C1=C(NC)C(=O)c2ccccc2C1=O)C(C)C	CCHF vOTU inh-1 46.5 | CCHF vOTU inh-2 inactive
CC(C)=CC([C@]12C[C@H](CO)N[C@@H]1Nc1ccccc12)S(=O)(=O)c1ccccc1 (stereo not given in full)	none (no result: Yp Topo-I inh, PfHsp40 yeast, CCHF vOTU inh-1, BJeLR viability, PrP 5UTR inh)
CCC1(CC)NC(=O)N(CC(=O)OC(C)C(=O)Nc2cc([N+](=O)[O-])ccc2OC)C1=O (stereo not given)	CCHF vOTU inh-1 30.5 | CCHF vOTU inh-2 inactive
O=C(Cn1cnc2ccc(Cl)cc2c1=O)c1cccs1	none
CCCCN1C=C(C(=O)c2ccccc2)C(=O)CC1	none (no result: BJeLR viability)
Cc1cc2c(c(=O)o1)[C@@]1(C(=O)N(C)c3ccccc31)C1=C(CCC1=O)O2	none (no result: Yp Topo-I inh, PfHsp40 yeast, BJeLR viability, PrP 5UTR inh)
Nn1c(SCC(=O)Nc2ccc(C(=O)O)cc2)nnc1-c1ccco1	none (no result: Yp Topo-I inh, PfHsp40 yeast, BJeLR viability, PrP 5UTR inh)
COC(=O)CC1OCC=C2CN3CCC45C6=CC(=O)C(=O)C([N+](=O)[O-])=C6NC4C1C2CC35 (stereo not given)	CCHF vOTU inh-1 64 (no result: PfHsp40 yeast, BJeLR viability, PrP 5UTR inh) | CCHF vOTU inh-2 inactive
CC(C)CN(CC(C)C)C(=O)CSc1nc2cccnc2n1C	none (no result: Yp Topo-I inh, PfHsp40 yeast, BJeLR viability, PrP 5UTR inh)
O=c1[nH]c(=S)[nH]c2c1C(c1cccc(C(F)(F)F)c1)OC(CCc1ccccc1)C2 (stereo not given)	CCHF vOTU inh-1 42.1 (no result: Yp Topo-I inh, PfHsp40 yeast, BJeLR viability, PrP 5UTR inh) | CCHF vOTU inh-2 inactive
COc1ccc(N2C(=O)CC(N(C)CCc3ccc(OC)c(OC)c3)C2=O)cc1 (stereo not given)	none
O=C(c1ccc(COc2ccc(Cl)cc2)o1)N1CCN(Cc2ccc3c(c2)OCO3)CC1	CCHF vOTU inh-1 30.1 | CCHF vOTU inh-2 inactive
O=C(N[C@H](C(=O)N1CCC[C@H]1C(=O)NCCc1ccccc1Cl)c1ccccc1)c1cccs1	none (no result: Yp Topo-I inh, PfHsp40 yeast, BJeLR viability, PrP 5UTR inh)
CC(=O)c1cc(O)c2ccccc2c1O	CCHF vOTU inh-1 37.3 | CCHF vOTU inh-2 inactive
CC(=O)N1CCN(c2ccc(N3CCN(C(C)=O)[C@@H](C)C3)c(C)c2)[C@@H](C)C1	none (no result: Yp Topo-I inh, PfHsp40 yeast, BJeLR viability, PrP 5UTR inh)
COc1ccc(C(=O)/C=C(\Nc2ccc(F)cc2)c2ccc(OC)cc2OC)c(OC)c1	none (no result: Yp Topo-I inh, PfHsp40 yeast, BJeLR viability, PrP 5UTR inh)
CCc1ccc(/C=c2\s/c(=C\C(=O)C(C)(C)C)[nH]c2=O)cc1	CCHF vOTU inh-1 36.0 | CCHF vOTU inh-2 inactive
O=C(NC(=S)Nc1ccc(-c2ccccc2)cc1)c1ccccc1	none (no result: BJeLR viability)
COC(=O)C1=C(C)N(Cc2ccccc2C(F)(F)F)C(=NCc2ccc(OC)cc2)NC1c1ccc(C(F)(F)F)cc1 (stereo not given)	none (no result: Yp Topo-I inh, PfHsp40 yeast, BJeLR viability, PrP 5UTR inh)
CC(=O)c1c(C)[nH]c(C(=O)OCC(=O)NNC(=O)c2ccc([N+](=O)[O-])cc2)c1C	CCHF vOTU inh-1 35.3 (no result: BJeLR viability) | CCHF vOTU inh-2 inactive
c1coc(-c2nc(-c3ccco3)c(-c3ccco3)nc2-c2ccco2)c1	CCHF vOTU inh-1 35.4 | CCHF vOTU inh-2 inactive
CCCCCCn1c(=O)n2n(c1=O)C[C@]1(OC(=O)NCC3CCCCC3)CN(S(=O)(=O)c3ccc(C)cc3)C[C@]1(O)C2	CCHF vOTU inh-1 32.5 (no result: PfHsp40 yeast, BJeLR viability, PrP 5UTR inh) | CCHF vOTU inh-2 inactive
CC1(Cc2cc(Cl)ccc2C(F)(F)F)C(=O)Nc2cc(F)ccc21 (stereo not given)	none (no result: PfHsp40 yeast, CCHF vOTU inh-1, BJeLR viability, PrPC surface inh, PrP 5UTR inh)
COC(=O)C1=C(c2ccc(OC(F)(F)F)cc2)C[C@@H]2CC[C@H]1N2C(=O)NCCOc1ccccc1	CCHF vOTU inh-1 30 (no result: BJeLR viability) | CCHF vOTU inh-2 inactive
CC(=O)NCC(=O)OC(C)C(=O)Nc1ccc(C(C)=O)cc1 (stereo not given)	CCHF vOTU inh-1 37.7 | CCHF vOTU inh-2 inactive
